Among all 330,000 compounds or so, about 230 (0.07%) were called active.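 Rule for the calls: active = more than half of a compound's replicate wells show inhibition beyond 50%, single wells judged on their own value; inconclusive = some, but no more than half, of replicates pass 50% inhibition; inactive = no replicate passes 50% inhibition.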 Shown is part of a subset that was picked to be rich in actives.
Each compound was assayed against Lysine-specific demethylase 4C (Homo sapiens) (UniProt Q9H3R0) (assay: JMJD2C H3K9me3 demethylation blockers – biochemical, fluorescence, DELFIA europium, primary screen (AID 2099;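 note: signal counts dimethyl H3K9 product captured on neutravidin plate; 0% = median of DMSO wells and 100% = 0.3 times that DMSO median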)). Details: GST-JMJD2C(1-420) H3K9me3 demethylation, at 2.35 µM, hits give high values.
Chain of Lysine-specific demethylase 4C (Homo sapiens) (Q9H3R0 1-420 limits assumed): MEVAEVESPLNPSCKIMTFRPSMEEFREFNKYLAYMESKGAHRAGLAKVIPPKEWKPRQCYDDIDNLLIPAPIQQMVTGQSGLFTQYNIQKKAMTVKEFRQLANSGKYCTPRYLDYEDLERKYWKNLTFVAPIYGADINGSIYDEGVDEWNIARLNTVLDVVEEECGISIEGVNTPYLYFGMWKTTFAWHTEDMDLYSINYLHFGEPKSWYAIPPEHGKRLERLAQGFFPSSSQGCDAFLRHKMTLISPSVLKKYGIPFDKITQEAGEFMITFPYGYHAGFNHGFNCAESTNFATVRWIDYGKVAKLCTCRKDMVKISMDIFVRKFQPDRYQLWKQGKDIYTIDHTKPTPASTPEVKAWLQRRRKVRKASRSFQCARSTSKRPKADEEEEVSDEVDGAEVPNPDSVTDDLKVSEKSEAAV

inhibition, inactive:
CCN(C(=O)CSc1ncnc2sccc12)c1c(N)n(Cc2ccccc2)c(=O)[nH]c1=O -1.94%
CCOc1ccc(NC(=O)CN(C)CC(=O)NC(C)c2ccccc2)cc1OCC (configuration not stated) 2.69%
CCc1ccc(N2CC(O)=C(c3nc4ccccc4c(=O)[nH]3)C2=N)cc1 -0.372%
CCc1c(C)nc2c(OC)cccc2c1Cl 8.11%
Cc1sc2ncn(CC(=O)NCCCC(=O)N(C)Cc3ccccc3)c(=O)c2c1C 3.53%
Cc1ccc(S(=O)(=O)N2CCC(C(=O)OCC(=O)N(C)c3ccccc3)CC2)cc1C 10.2%
O=C(O)C1CCN1C1CCCCC1 (configuration not stated) -9.8%
C=CCN1C(=O)C(O)(CC(=O)c2ccc(Cl)cc2)c2ccccc21 (configuration not stated) -1.48%
COc1cc2c(cc1OC)CC1(CCCCC1)N=C2 2.64%
CN1C(=O)c2ccccc2C(C(=O)NCCCN2CCCC2)C1c1c[nH]c2ccccc12 (configuration not stated) -5.55%
C/C(=N\NC(=O)COc1ccc(C)cc1[N+](=O)[O-])c1ccc2c(c1)OCCO2 9.39%
O=C(N=C1SC2CS(=O)(=O)CC2N1c1ccccc1)c1ccccc1 (configuration not stated) 1.92%
CN(C)S(=O)(=O)c1ccc(N2CCCC2=O)c([N+](=O)[O-])c1 7.65%
COc1ccc(NC(=O)CN(C)C(=O)c2cccc(S(=O)(=O)N3CCN(c4ccccc4)CC3)c2)cc1 38.9%
CCN1C(=O)C(=O)N(CC(=O)Nc2cc(C)ccc2C)C1=O 8.4%
CCOc1ccc(S(=O)(=O)N2CCC(c3ccccc3)CC2)cc1C(=O)O -0.18%
O=C(NCc1ccccc1Cl)NC(=O)c1csc([N+](=O)[O-])c1 -1.75%
O=C(c1ccc(S(=O)(=O)N2CCCC2)cc1)N1CCN(c2ccccc2F)CC1 5.37%
COc1ccc(NS(=O)(=O)c2ccc(N3CCN(CCO)CC3)c([N+](=O)[O-])c2)cc1 1.9%
Cc1nc2nc(SCC(=O)Nc3cccc(F)c3)[nH]c2cc1Br 6.95%
NC(=O)c1ccc(N2CCOCC2)nc1 -3.7%
O=C1C=C(c2ccccc2)CCC1 -14.3%
CCOc1cc(CN2CCCC(CO)(Cc3ccc(F)cc3F)C2)ccc1OC (configuration not stated) -2.58%
O=C(NCc1ccccn1)c1cnc2sccn2c1=O -1.24%
Cc1ccc(NC(=O)Cn2cnc3c(OCc4ccccc4)ncnc32)cc1C 3.36%
CC(C)C[C@@H](N)c1nnc(SCC(=O)c2ccc(Cl)cc2)o1 -0.106%
CC(=O)Nc1ccc(NC(=O)CCN2C(=O)C3CC=CCC3C2=O)cc1 (configuration not stated) 3.08%
COc1cccc(NC(=O)CN(C)CC(=O)c2c(N)n(Cc3ccccc3)c(=O)n(C)c2=O)c1 -0.288%
Cc1ccc(C(=O)CN2C(=O)NC3(CCOc4ccccc43)C2=O)s1 (configuration not stated) 0.803%
COc1cccc(-c2nnc(N(C)C(=O)c3ccno3)s2)c1 -39.9%
COc1cccc(CN(C)C(=O)CC23CC4CC(CC(C4)C2)C3)c1OC 8.93%
CC(C)=CCN1CCN(Cc2cc3ccccc3[nH]2)CC1CCO (configuration not stated) -4.87%
COc1ccc(-c2noc(CCCC(=O)NC3CCCC3)n2)cc1OC 0.509%
Cc1ccc(CSc2nc3[nH]ncc3c(=O)[nH]2)cc1 -14.5%
O=C(Cc1cccs1)NCc1cccc(C(F)(F)F)c1 2.56%
COc1ccc(CC(NC(C)=O)C(=O)N2CCN(C(=O)Nc3cccc(Cl)c3)CC2)cc1OC (configuration not stated) 3.8%
COc1ccc(CNC(=O)C(=O)N2CCC3(CC2)OCCN3S(=O)(=O)c2ccc(C)cc2)cc1 28.1%
Cc1noc(C)c1C(=O)OCC(=O)N1CCN(S(=O)(=O)c2ccc3ccccc3c2)CC1 -0.0421%
CCCCn1c(N)c(N(CC)C(=O)/C=C/c2ccco2)c(=O)[nH]c1=O -4.8%
CC(=O)NCCc1ccc(S(=O)(=O)Nc2ccc(C)c(S(=O)(=O)N3CCOCC3)c2)cc1 -18.7%
COC(=O)c1cc(CNC(=O)CC(C)c2ccccc2)ccc1OC (configuration not stated) -9.06%
c1cc(-c2nn[nH]n2)ccc1CN1CCCCC1 12.9%
O=C(NCN1CCN(CCO)CC1)c1cnccn1 -26.1%
COc1ccccc1CNC(=O)COC(=O)c1cccs1 -6.88%
CCc1cc2c(=O)n(-c3ccccc3)c(SCC(=O)O)nc2s1 -0.0126%
CCCCn1c(N)c(N(CCOC)C(=O)c2cccc(S(=O)(=O)N(C)c3ccccc3)c2)c(=O)[nH]c1=O -2.28%
O=C(O)CCCn1cc(NC(=O)COc2cccc(Cl)c2)cn1 -414%
O=c1c2sccc2nc(SCc2cc(=O)n3ccccc3n2)n1-c1ccc(Br)cc1 -3.21%
CC1CC(C)(C)CC2(C1)NC(=O)N(CC(=O)Nc1nccs1)C2=O (configuration not stated) 12%
O=C(NCCNc1ccc([N+](=O)[O-])cc1)c1cccc2c(Br)cccc12 7.15%
COc1cccc(OC)c1C(=O)OCC(=O)/C(C#N)=C(\C)N -25.5%
CCCCN1CCNC1=S 0.223%
CCCN(CCC)C(=O)C1c2ccccc2Oc2ccccc21 8.4%
COc1cc(OC)cc(-c2nnc(N(C)C(=O)c3ccncc3)s2)c1 -7.55%
CCc1ccc[n+](-c2nc([O-])sc2C=O)c1 22.8%
O=C(CCCOc1ccccc1)NCc1ccco1 8.15%
O=C(CN1C(=O)NC2(CCCCCC2)C1=O)NCc1ccc(F)cc1 2.24%
CCOC(=O)c1sc(-c2cccc([N+](=O)[O-])c2)cc1N 0.615%
CCC(c1nnc(SCC(=O)NNC(=O)c2ccccc2)n1Cc1ccccc1)N(C)C (configuration not stated) 24.1%
Cc1nn(C)c(Cl)c1CN1CCC(Oc2ccc(C(=O)N3CCCC3)cc2)CC1 36.3%
O=C(CSc1nc(=O)n2ccccc2n1)Nc1ccc2c(c1)OCCO2 -1.16%
COc1ccc([N+](=O)[O-])cc1NC(=O)CC1SC(=Nc2cccc(C)c2C)N(/N=C(\C)c2ccc(C)cc2)C1=O (configuration not stated) -21.9%
CN(Cc1ccccc1)C(=O)C(=O)c1cn(CC(=O)N2CCCC2)c2ccccc12 11.9%
C[C@H](C(=O)CC(=O)OC(C)(C)C)[C@H](O)c1ccc(C(F)(F)F)cc1 1.41%
O=C(N/C(=C\c1ccc([N+](=O)[O-])cc1)C(=O)N1CCOCC1)c1cccc(Br)c1 -3.44%
N#CCc1c(C#N)c(N)nc(N2CCCC2)c1C#N 1.17%
COc1ccc(F)c(-c2nc(CN3CCC(c4ccccc4)CC3)c(C)o2)c1 -8.87%
Cn1ccnc1-c1nnn(-c2ccc(F)cc2)n1 1.58%
CC(C)C[C@H](NC(=O)C1CCC(CNC(=O)[C@@H]2CCCN2C(=O)OC(C)(C)C)CC1)C(=O)O (some centres not stated) 0.085%
CC1CCN(C(=O)/C(=C\c2ccccc2F)NC(=O)c2ccccc2)CC1 0.57%
COCCCn1c(SCC(=O)Nc2oc(C)c3c(C)n[nH]c(=O)c23)nc2sc3c(c2c1=O)CCC3 -6.89%
NS(=O)(=O)c1ccc(CNC(=S)NC(=O)c2ccco2)cc1 2.82%
N#Cc1c(/N=C/N2CCCC2)oc(-c2ccccc2)c1-c1ccccc1 -7.68%
OCCC1CN(Cc2ccc3nsnc3c2)CCN1C1CCCC1 (configuration not stated) -2.72%
COc1cc(CN(C)Cc2nc3cc(C(F)(F)F)ccc3c(=O)[nH]2)ccc1OC(F)F -0.492%
CN(/C(=N/S(=O)(=O)c1cccs1)c1ccccc1)c1ccc(O)cc1 -2.26%
Cc1nnc(SC(C(=O)c2ccccc2)c2ccccc2)[nH]c1=O (configuration not stated) -3.86%
CC(C)(C)n1nnc(CCc2nnn(C(C)(C)C)n2)n1 4.71%
Cc1ccccc1NC(=O)N1CCCC1C(=O)NCc1ccccc1 (configuration not stated) 5.47%
CCN1N=C(c2ccccc2)CCC1=O 2.88%
Cc1ccccc1CN1C[C@@H]2C[C@@H](c3ccc4nsnc4c3)N3CCC[C@@]23C1=O 10.6%
CCc1ccc(-c2nnn(Cc3nc4ccccc4s3)n2)cc1 51.2%
O=C(c1cc2ccccc2s1)N1CCN(c2ccccn2)CC1 -6.37%
C=CCn1cc(Cl)cc(C(=O)Nc2ccccc2)c1=O 3.59%
O=C(/C=C/c1cccs1)c1cc(Cl)ccc1OC(=O)N1CCOCC1 98.5%
Cc1cc(NC(=O)[C@H](C)NC(=O)c2ccco2)ccc1Br -9.73%
COc1ccccc1OCC(=O)Nc1c2c(nn1-c1ccc(F)cc1)CS(=O)(=O)C2 -10.7%
O=C1Nc2cc(Cl)c(Cl)cc2N(O)N1c1ccccc1Cl -2.09%
O=C1CCC(=O)N1CCOP1(=O)COc2ccccc2OC1 2.42%
CCOC(=O)C(=Cc1ccccc1OC)C(=O)OCC -1.48%
COc1cccc(NCCC(=O)c2cccc([N+](=O)[O-])c2)c1 4.3%
CN1CCN(CC#CCC2(O)c3ccccc3-c3ccccc32)CC1 -1.35%
